Compound activity from PubChem BioAssay.
TTR transcr act: activators of transthyretin transcription; hit rate 1.3% among 92,000; SH-SY5Y TTR promoter Gaussia luciferase, luminescence; 100% = recombinant luciferase protein wells; AID 1117267; activation, % at 16.7 µM;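 active = activation above the mean of all tested compounds plus 3 SD, cut at about 9.5% in these data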;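 note: cells exposed to compounds for one day before reading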
TTR inh HuH7: decreases TTR transcription in HuH7 cells in activator counter-screen. shares compounds with TTR transcr act. inhibition, % at 16.7 µM. hit rate 4% among 1,100. HuH7 TTR promoter-Gaussia luciferase reporter, luminescence;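 active = average inhibition above the solvent-only control wells' mean plus 3 SD, cut at about 15% in these data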;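 note: inhibitors lower well luminescence so higher value means more inhibition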
TTR up confirm: human TTR transcription activation, confirmation; shares compounds with TTR transcr act; SHSY5Y TTR promoter Gaussia luciferase, luminescence; 100% = purified Lucia enzyme wells, no cells; activation, % at 16.7 µM; 1,100 tested, under 10 active;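 active = mean activation above a set limit taken from the earlier primary screen, cut at about 11% in these data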
Numbers stand for hits; n = inactive. This is one part of a sample in which hits are shown more often than they occur.

SMILES	TTR transcr act	others
COCc1cc([C@@H]2C[C@H]3CN(c4ccccc4)C(=O)[C@]34CCCN24)ccc1OC	n
Cc1cc(C(=O)COC(=O)c2ccc(O)cc2O)c(C)n1-c1ccccc1	n
O=C(Nc1ccc2ncccc2c1)c1ccccc1	n
O=C(c1ccccc1)N1CCN(C(=S)NCCc2ccccc2)CC1	n
O=C(CSc1ccccc1)NCCc1ccc(F)cc1	n
CN(C)c1ccc(C(=O)OCC(=O)N2CCCC2)cc1	13	TTR inh HuH7=n;TTR up confirm=n
N#Cc1ccccc1COC(=O)CCC(=O)c1cccs1	n
Cn1cccc1/C=C1\SC(=Nc2cccc(O)c2)NC1=O	n
c1ccc2c(c1)-c1nc3ccccc3cc1C2N1CCCCC1 (stereo not drawn)	n
CCOC(=O)[C@H]1[C@H]2COc3ccc(C)cc3[C@@H]2N2C(=O)c3ccc(C)cc3NC(=O)[C@@]12C	n
O=C(CCc1nnc(CCCc2ccccc2)o1)N1CCCCCC1	n
CCCN=C(C)C1=C(O)c2ccccc2C1=O	n
Nc1ccc(C(=O)OCC(=O)N2CCOCC2)cc1[N+](=O)[O-]	n
CSC1=NCCN1C(=O)Cc1ccc(-c2ccccc2)cc1	n
COC(=O)c1ccc(-c2ccc(/C=N/N3C(=O)C4C5C=CC(CC5)C4C3=O)o2)cc1 (stereo not drawn)	n
CC[C@]12c3[nH]c4cc(CCC(=O)N(C)C)ccc4c3CCN1C(=O)[C@@H](CC(=O)NCc1ccc(OC)c(OC)c1)C[C@@H]2C(=O)N1CCN(C(=O)C2CC2)CC1	n
O=C(Nc1ccccc1)N(CCc1nc2ccccc2[nH]1)C1CCCC1	n
COc1ccc(CN(C)C(=O)CCC(=O)N2CCN(S(=O)(=O)c3ccc(Cl)cc3)CC2)c(OC)c1	n
CCn1ccc(C(=O)NC2=C(C#N)CCC2)n1	n
O=C(Nc1ccc2ncccc2c1)c1ccccc1Cl	11	TTR inh HuH7=n;TTR up confirm=n
CN(Cc1ccccc1)c1nc(N)nc(Cl)c1C=O	n
NC(=O)c1ccccc1N/C=C1\CCCCC1=O	n
Cn1nccc1C(=O)Nc1nnc(C2CC2)s1	n
Cc1oc2cc(OC(=O)c3ccco3)ccc2c(=O)c1-c1nc2ccccc2n1C	n
CCCc1nc2sc3ccccc3c(=O)c2c(=O)n1Cc1ccccc1	n
SMILES	TTR transcr act	others
Cc1sc2nc(CSc3nnnn3-c3ccc(Cl)cc3)[nH]c(=O)c2c1C	n
CN1CCN(c2ccc(Cl)cc2NC(=O)/C=C/c2cccc(F)c2)CC1	n
CCc1cc2c(SCC(=O)C(C#N)=C3N(C)c4ccccc4N3C)ncnc2s1	9.9	TTR inh HuH7=n;TTR up confirm=n
O=C(COc1ccccc1F)Nc1ccccc1C(=O)NC1CC1	n
CCCCNC(=O)CC(=O)Nc1ccccc1C(=O)O	n
CN(C)c1ccc(C(C(=O)NC2CCCCC2)N(Cc2ccco2)C(=O)c2snc(C(N)=O)c2N)cc1 (stereo not drawn)	11.5	TTR inh HuH7=n;TTR up confirm=n
CN(C)CC(=O)c1c(N)n(Cc2ccccc2)c(=O)n(C)c1=O	n
Nc1nnc(CSCc2ccccc2Cl)s1	n
O=C(NCCCn1ccnc1)C(=O)NCC1OCCN1S(=O)(=O)c1ccccc1 (stereo not drawn)	n
CCOC(=O)c1sc(NC(=O)CN2C(=O)NC3(CC(C)CC(C)(C)C3)C2=O)c(C(=O)OCC)c1C (stereo not drawn)	n
COc1ccc(C(C)(C)C)cc1S(=O)(=O)NCC1CCCO1 (stereo not drawn)	n
Nc1ccccc1OCCOCCOCCOc1ccccc1N	n
Cc1cc(NC(=O)C2C3C(=O)N(CCC(C)C)C(C(=O)NCc4ccccc4)C34C=CC2(C)O4)no1 (stereo not drawn)	n
O=C(c1ccccc1)c1ccc(N2CCOCC2)c(F)c1	n
O=C(NCc1cccc(Cl)c1)c1cc(COc2ccc3ncccc3c2)on1	n
COc1ccc(N(C(=O)c2ccco2)C(C(=O)NC2CCCC2)c2ccc(N(C)C)cc2)cc1OC (stereo not drawn)	17.3	TTR inh HuH7=n;TTR up confirm=n
COc1ccc(Oc2ccc(N/C=C3\CCCC3=O)cc2)cc1	n
CCC(=Nc1ccccc1)C1=C(O)CCCC1=O	n
O=C(NC1CCCCC1)c1ccc(CS(=O)Cc2ccccc2Cl)o1 (stereo not drawn)	n
Cc1cccn2c(=O)c3cc(C(=O)N4c5ccccc5CC4C)n(C)c3nc12 (stereo not drawn)	n
Cc1ccc(-c2csc(NC(=S)NC(=O)/C=C/c3ccco3)n2)cc1	n
CC1CCCC(C)N1S(=O)(=O)c1ccc(NC(=O)CNCC2CCCO2)cc1 (stereo not drawn)	n
O=C(NCc1ccccc1)c1ncn(Cc2ccccc2)c1C(=O)NCc1ccccc1	n
Cc1cc(NC(=O)C2CCCCC2)ncc1NC(=O)c1ccccn1	14.5	TTR inh HuH7=n;TTR up confirm=n
CC(NC(=O)CN(C1CCCCC1)S(C)(=O)=O)c1ccccc1 (stereo not drawn)	n
SMILES	TTR transcr act	others
O=C1CCC(CCc2nc3ccccc3[nH]2)(c2ccccc2)C(=O)N1 (stereo not drawn)	21	TTR inh HuH7=n;TTR up confirm=n
O=C(Cc1ccc(F)cc1)N1CCC(CC2CC(c3cccc(Br)c3)=NO2)(C(=O)NCC2CCCCC2)CC1 (stereo not drawn)	n
CC(/C=N\NC(=O)Cn1cncn1)=C/c1ccc(C(C)C)cc1	n
CCN1C(=O)[C@H]2[C@H]3CN=C(SCc4ccc(Cl)cc4)N3[C@@](Cc3ccccc3)(C(=O)OC)[C@H]2C1=O	n
CCN(CC)CC(C)OC(=O)c1ccccc1Cl (stereo not drawn)	n
Cc1c(C2(O)CCCCC2)[nH]c2ncccc12	11.2	TTR inh HuH7=n;TTR up confirm=n
O=C(NN=Cc1ccc(F)c(F)c1)c1ccc(NS(=O)(=O)c2cccs2)cc1	n
COc1ccccc1OCCOc1ccccc1/C=N/n1cnnc1	n
C=CCSC1=Nc2cc(OC)c(OC)cc2C2=NC(=O)CN12	31	TTR inh HuH7=n;TTR up confirm=n
O=S(=O)(CC1NCCc2ccccc21)NCc1ccccc1 (stereo not drawn)	n
COc1ccc(CCn2c(=S)[nH]c3cc(C(=O)N4CCOCC4)ccc3c2=O)cc1OC	n
O=C(CC1SC(=O)NC1=O)Nc1ccc(Cl)cc1 (stereo not drawn)	12.2	TTR inh HuH7=n;TTR up confirm=n
CCOC(=O)c1ccc(NC(=O)CSc2nc(SC)ns2)cc1	n
O=C(Cc1c(O)c2ccccc2[nH]c1=O)NCc1ccccc1F	14.1	TTR inh HuH7=n;TTR up confirm=n
CCN(CC)C(=O)CSc1ncnc2sc(-c3ccccc3)cc12	n
Cc1cc(NC(=O)C(C)SCC(=O)OC(C)C(=O)Nc2ccc(F)cc2Cl)no1 (stereo not drawn)	12	TTR inh HuH7=n;TTR up confirm=n
CC(=O)C1(C)OC(N)=C(C#N)C(c2ccccc2)C1(C#N)C#N (stereo not drawn)	n
O=C(c1ccccc1)c1cccn1CC(=O)N1CCCCCC1	10	TTR inh HuH7=n;TTR up confirm=n
Cc1nc2c(C)cccn2c1C(=O)N/N=C/c1ccccc1[N+](=O)[O-]	n
